“And” between values parts separate entries of the source, which are not always exact repeats. Identical values can stand only once. The campaign covered roughly 5,500 compounds. About 2,000 (36%) were called active. Inconclusive results (about 18%) are left out. No stated cut-off is given here; in the data, active means normalized growth mostly below about 0.91 (no sharp cut-off); inconclusive means no clear call, values can overlap the other calls; inactive means mostly above about 0.92. The list shows a part of the results.
Test: chemical genetic growth profiling, strain panel (AID 1159580);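 further: tested at 20 µM; growth read once vehicle control cultures reached saturation at 30 °C; 1 = growth at the plate median or of vehicle wells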
Conditions: S. cerevisiae deletion strains, growth OD

Measured: normalized growth

CC(C)C(=O)Nc1ccc([N+](=O)[O-])c(C(F)(F)F)c1
inactive: locus YAL013W, strain DEP1, stronger effect = lower value 0.995 | locus YAL021C, strain ccr4, stronger effect = lower value 1.03 | locus YAL026C, strain drs2, stronger effect = lower value 1.01 | locus YAL030W, strain snc1, stronger effect = lower value 1.02 | locus YAL040C, strain CLN3, stronger effect = lower value 0.959 | locus YBL061C, strain skt5, stronger effect = lower value 1.02 | locus YBR009C, strain hhf1, stronger effect = lower value 1.03 | locus YBR021W, strain FUR4, stronger effect = lower value 0.929 | locus YBR023C, strain chs3, stronger effect = lower value 1.03 | locus YBR171W, strain sec66, stronger effect = lower value 1.04 | locus YBR229C, strain ROT2, stronger effect = lower value 0.99 | locus YBR231C, strain swc5, stronger effect = lower value 0.994 | locus YBR279W, strain paf1, stronger effect = lower value 1.02 | locus YCL011C, strain gbp2, stronger effect = lower value 1.02 | locus YCL016C, strain dcc1, stronger effect = lower value 1.01 | locus YCL029C, strain bik1, stronger effect = lower value 0.99 | locus YCL061C, strain MRC1 (second series), stronger effect = lower value 0.999 | locus YCL069W, strain vba3, stronger effect = lower value 1.02 | locus YCR088W, strain abp1, stronger effect = lower value 1.01 | locus YDL005C, strain med2, stronger effect = lower value 1.03 | locus YDL035C, strain GPR1, stronger effect = lower value 0.993 | locus YDL040C, strain nat1, stronger effect = lower value 1.02 | locus YDL074C, strain BRE1, stronger effect = lower value 0.946 | locus YDL101C, strain DUN1, stronger effect = lower value 0.993 | locus YDL134C, strain PPH21, stronger effect = lower value 0.991 | locus YDL185W, strain tfp1, stronger effect = lower value 0.98 | locus YDL192W, strain arf1, stronger effect = lower value 0.977 | locus YDR001C, strain nth1, stronger effect = lower value 1.02 | locus YDR069C, strain doa4, stronger effect = lower value 1.02 | locus YDR101C, strain arx1, stronger effect = lower value 0.969 | locus YDR137W, strain rgp1, stronger effect = lower value 0.983 | locus YDR150W, strain NUM1, stronger effect = lower value 0.994 and 0.998 | locus YDR159W, strain sac3, stronger effect = lower value 1.03 | locus YDR162C, strain NBP2, stronger effect = lower value 0.982 | locus YDR195W, strain ref2 1.07 | locus YDR297W, strain sur2, stronger effect = lower value 1.01 | locus YDR318W, strain mcm21, stronger effect = lower value 0.964 | locus YDR334W, strain swr1, stronger effect = lower value 1.01 | locus YDR335W, strain msn5, stronger effect = lower value 1.03 | locus YDR363W, strain ESC2, stronger effect = lower value 1.05 | locus YDR388W, stronger effect = lower value 0.961 | locus YDR392W, strain spt3, stronger effect = lower value 0.999 | locus YDR502C, strain sam2, stronger effect = lower value 0.96 | locus YEL003W, strain gim4, stronger effect = lower value 1.02 | locus YEL037C, strain rad23, stronger effect = lower value 1.02 | locus YEL061C, strain CIN8 (second series), stronger effect = lower value 1.01 | locus YEL061C, strain CIN8, stronger effect = lower value 0.993 | locus YER002W, strain NOP16, stronger effect = lower value 0.972 | locus YER015W, strain faa2, stronger effect = lower value 1.02 | locus YER016W, strain bim1, stronger effect = lower value 1.01 | locus YER110C, stronger effect = lower value 0.979 | locus YER111C, strain swi4, stronger effect = lower value 1.03 | locus YER155C, strain BEM2 (second series), stronger effect = lower value 0.993 | locus YER155C, strain BEM2, stronger effect = lower value 0.985 | locus YER167W, strain BCK2, stronger effect = lower value 0.969 | locus YFR010W, strain ubp6, stronger effect = lower value 1.04 | locus YGL078C, strain dbp3, stronger effect = lower value 0.984 | locus YGL086W, strain mad1, stronger effect = lower value 0.984 | locus YGL167C, strain pmr1, stronger effect = lower value 1.03 | locus YGL173C, strain kem1, stronger effect = lower value 1.03 | locus YGL227W, strain vid30, stronger effect = lower value 1.03 | locus YGL240W, strain doc1, stronger effect = lower value 1.01 | locus YGL248W, strain PDE1, stronger effect = lower value 0.988 | locus YGL253W, strain hxk2, stronger effect = lower value 1.02 | locus YGR078C, strain PAC10, stronger effect = lower value 0.992 and 0.982 | locus YGR135W, strain pre9, stronger effect = lower value 0.968 | locus YGR229C, strain SMI1, stronger effect = lower value 0.978 | locus YGR252W, strain gcn5, stronger effect = lower value 0.916 | locus YHR013C, strain ard1, stronger effect = lower value 0.995 | locus YHR027C, strain rpn1, stronger effect = lower value 1.04 | locus YHR030C, strain SLT2, stronger effect = lower value 0.994 and 0.977 | locus YHR079C, strain IRE1 (second series), stronger effect = lower value 0.975 | locus YHR079C, strain IRE1, stronger effect = lower value 0.964 | locus YHR094C, strain hxt1, stronger effect = lower value 0.98 | locus YHR129C, strain ARP1, stronger effect = lower value 0.981 | locus YHR142W, strain chs7, stronger effect = lower value 1.03 | locus YHR200W, strain rpn10, stronger effect = lower value 0.963 | locus YIL066C, strain RNR3, stronger effect = lower value 0.986 | locus YIL073C, strain SPO22, stronger effect = lower value 0.98 | locus YIL125W, strain kgd1, stronger effect = lower value 0.983 | locus YIR030C, strain dcg1, stronger effect = lower value 0.973 | locus YJL092W, strain hpr5, stronger effect = lower value 1.03 | locus YJL095W, strain BCK1 (second series), stronger effect = lower value 1.01 | locus YJL095W, strain BCK1, stronger effect = lower value 0.958 and 0.976 | locus YJL115W, strain asf1, stronger effect = lower value 1.03 | locus YJL129C, strain trk1, stronger effect = lower value 1.04 | locus YJL134W, strain LCB3, stronger effect = lower value 0.986 | locus YJL154C, strain vps35, stronger effect = lower value 1.02 | locus YJL164C, strain tpk1, stronger effect = lower value 1.02 | locus YJL166W, strain qcr8, stronger effect = lower value 1.02 | locus YJL168C, strain set2, stronger effect = lower value 0.977 | locus YJL187C, strain SWE1 (second series), stronger effect = lower value 0.988 | locus YJR043C, strain POL32, stronger effect = lower value 0.967 | locus YJR066W, strain TOR1, stronger effect = lower value 0.92 | locus YJR075W, strain HOC1, stronger effect = lower value 0.98

— PubChem BioAssay AID1159580 (chemical genetic matrix, 2015)
